Laboratory results reported in PubChem BioAssay (EPA / NIEHS).
“And” between values parts separate entries of the source, which are not always exact repeats. Identical values can stand only once. Records with an inconclusive call do not appear. Some structures have more than one record in an assay (separate samples or runs), and their calls can disagree. The source made the active and inactive calls. Rule for the calls, unless noted: active = hit-call score of the fitted dose curve at least 0.9, where 1 is the maximum; inconclusive = response in the unintended direction; inactive = score below 0.9.

Experiments:
[1] = ATG_Oct_MLP_CIS: Attagene CIS-FACTORIAL HepG2 Assay for human Octamer-Binding Transcription Factor (Oct) (AID 2282993; active = hit-call score of the fitted dose curve at least 0.9, where 1 is the maximum; inactive = score below 0.9); conditions: HepG2 Attagene cis-factorial Oct reporter, mRNA; actives raise or lower the signal
Summary of the method: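 Read-out: reporter mRNA via RT-PCR plus capillary electrophoresis of 6-FAM-labelled fragments. Transiently transfected HepG2, 24 h exposure, endogenous TF activity on cis elements. Gain or loss of signal fitted relative to DMSO.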

[2] = biological target: Cellular tumor antigen p53 (Homo sapiens) (UniProt P04637); test: ATG_p53_CIS: Attagene CIS-FACTORIAL HepG2 Assay for human p53 Transcription Factor (AID 2282994; active = hit-call score of the fitted dose curve at least 0.9, where 1 is the maximum; inactive = score below 0.9); conditions: HepG2 p53 cis-element reporter, Attagene mRNA; actives raise or lower the signal
Summary of the method: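 HepG2, transient MRTU transfection (cis promoter elements, endogenous TFs); 24 h dosing; RNA isolation, RT-PCR, 6-FAM primer extension, HpaI digest, CE fluorescence; bidirectional fit vs DMSO.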

[3] = biological target: human Peroxisome Proliferator-activated Receptor delta (PPARd), PPARD (gene 5467) (UniProt Q03181); test: ATG_PPARd_TRANS: Attagene TRANS-FACTORIAL HepG2 Assay for human Peroxisome Proliferator-activated Receptor delta (PPARd) (AID 2283002)
Summary of the method: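 Read-out: reporter mRNA induction, quantified by fluorescent RT-PCR products resolved by capillary electrophoresis. Human HepG2 liver cells carried transiently transfected Gal4-UAS reporter constructs with chimeric NR-Gal4 fusions. Cells were dosed for 24 h; DMSO served as baseline.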

[4] = biological target: Peroxisome proliferator-activated receptor gamma (Homo sapiens) (UniProt P37231); test: ATG_PPARg_TRANS: Attagene TRANS-FACTORIAL HepG2 Assay for human Peroxisome Proliferator-activated Receptor-gamma (PPARg) (AID 2283007)
Peroxisome proliferator-activated receptor gamma (Homo sapiens), sequence (P37231 whole entry, looked up): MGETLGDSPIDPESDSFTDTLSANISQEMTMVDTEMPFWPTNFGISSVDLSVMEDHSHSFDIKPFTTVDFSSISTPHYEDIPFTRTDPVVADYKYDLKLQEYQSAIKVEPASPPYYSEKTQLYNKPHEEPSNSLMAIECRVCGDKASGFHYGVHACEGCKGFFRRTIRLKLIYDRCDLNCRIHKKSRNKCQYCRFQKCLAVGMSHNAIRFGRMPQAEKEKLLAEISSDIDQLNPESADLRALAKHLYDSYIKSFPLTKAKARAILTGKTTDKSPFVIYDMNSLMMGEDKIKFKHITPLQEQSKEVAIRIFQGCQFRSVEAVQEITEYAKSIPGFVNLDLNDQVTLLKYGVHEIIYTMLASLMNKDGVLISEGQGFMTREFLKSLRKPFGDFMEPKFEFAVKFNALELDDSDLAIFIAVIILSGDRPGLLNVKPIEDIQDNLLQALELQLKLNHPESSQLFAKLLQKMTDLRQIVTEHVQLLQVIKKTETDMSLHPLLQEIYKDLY
Summary of the method: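 Multiplexed reporter transcription units in HepG2, 24 h dosing, reporter transcripts quantified by fluorescent RT-PCR and capillary electrophoresis. Increase over DMSO scored.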

[5] = biological target: Retinoic acid receptor RXR-alpha (Homo sapiens) (UniProt P19793); test: ATG_RXRa_TRANS: Attagene TRANS-FACTORIAL HepG2 Assay for human Retinoid X Receptor alpha (RXRa) (AID 2283012)
Retinoic acid receptor RXR-alpha (Homo sapiens), sequence (P19793 whole entry, looked up, the tested form may be a part): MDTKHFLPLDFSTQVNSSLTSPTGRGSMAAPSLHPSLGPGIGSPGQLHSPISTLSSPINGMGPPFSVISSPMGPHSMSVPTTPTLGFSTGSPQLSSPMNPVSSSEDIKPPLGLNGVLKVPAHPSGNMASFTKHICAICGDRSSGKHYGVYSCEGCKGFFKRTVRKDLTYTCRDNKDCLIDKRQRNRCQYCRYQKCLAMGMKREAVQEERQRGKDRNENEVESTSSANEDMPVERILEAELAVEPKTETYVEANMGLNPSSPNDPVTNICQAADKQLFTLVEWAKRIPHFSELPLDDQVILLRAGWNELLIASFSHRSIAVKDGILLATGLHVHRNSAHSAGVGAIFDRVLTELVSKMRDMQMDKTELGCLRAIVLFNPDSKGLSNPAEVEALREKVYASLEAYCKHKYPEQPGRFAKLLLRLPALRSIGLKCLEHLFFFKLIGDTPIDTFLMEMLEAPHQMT
Summary of the method: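 Cells (HepG2) carried transiently transfected GAL4-responsive reporter units. Following a 24 h chemical incubation, reporter mRNA induction was read via RT-PCR fragment analysis; DMSO served as negative control and baseline.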

[6] = biological target: human Thyroid Receptor alpha (THRa1), THRA (gene 7067) (UniProt P10827); test: ATG_THRa1_TRANS: Attagene TRANS-FACTORIAL HepG2 Assay for human Thyroid Receptor alpha (THRa1) (AID 2283014)
human Thyroid Receptor alpha (THRa1), THRA (gene 7067), sequence (P10827 whole entry, looked up, the tested form may be a part): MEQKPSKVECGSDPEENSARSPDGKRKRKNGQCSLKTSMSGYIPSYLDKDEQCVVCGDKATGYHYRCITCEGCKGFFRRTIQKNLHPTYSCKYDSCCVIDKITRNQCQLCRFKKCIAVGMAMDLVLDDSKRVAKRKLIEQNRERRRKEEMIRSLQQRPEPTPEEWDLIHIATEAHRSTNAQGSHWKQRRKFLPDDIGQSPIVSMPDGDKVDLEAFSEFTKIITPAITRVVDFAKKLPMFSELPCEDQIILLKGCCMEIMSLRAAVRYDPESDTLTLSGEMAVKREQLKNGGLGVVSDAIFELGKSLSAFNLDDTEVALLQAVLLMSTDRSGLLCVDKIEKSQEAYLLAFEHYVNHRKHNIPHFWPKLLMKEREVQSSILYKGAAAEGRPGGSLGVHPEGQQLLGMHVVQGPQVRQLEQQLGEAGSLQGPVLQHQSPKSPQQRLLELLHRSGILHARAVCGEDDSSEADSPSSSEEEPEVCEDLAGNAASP
Summary of the method: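 First, HepG2 cells receive multiple GAL4-UAS reporter units and the chimeric receptor. They are then dosed for 24 h, after which RNA is reverse-transcribed, amplified, labelled, HpaI-cut and sized by capillary electrophoresis; gain relative to DMSO is scored.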

[7] = BSK_3C_TissueFactor: BioMAP Diversity Plus: 3C Assay for Tissue Factor Biomarker Activity (AID 2282997; active = hit-call score of the fitted dose curve at least 0.9, where 1 is the maximum; inactive = score below 0.9); conditions: BioMAP 3C HUVEC, tissue factor biomarker readout; actives raise or lower the signal
Summary of the method: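 Values derive from bidirectional curve fitting against DMSO of Tissue Factor ELISA signals, taken 24 h after dosing primary human umbilical vein endothelial cells.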

[8] = BSK_3C_uPAR: BioMAP Diversity Plus: 3C Assay for Urokinase-type plasminogen activator receptor (uPAR) Biomarker Activity (AID 2282998; active = hit-call score of the fitted dose curve at least 0.9, where 1 is the maximum; inactive = score below 0.9); conditions: BioMAP 3C HUVEC, uPAR biomarker ELISA; actives raise or lower the signal
Summary of the method: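 HUVEC primary cells; 24 h post-dose; uPAR by ELISA; gain or loss of signal fitted bidirectionally vs DMSO baseline.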

[9] = BSK_3C_VCAM1: BioMAP Diversity Plus: 3C Assay for Vascular cell adhesion molecule 1 (VCAM1) Biomarker Activity (AID 2282999; active = hit-call score of the fitted dose curve at least 0.9, where 1 is the maximum; inactive = score below 0.9); conditions: BioMAP 3C HUVEC, VCAM1 ELISA, cytokine-stimulated; actives raise or lower the signal
Summary of the method: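 Human umbilical vein endothelial cells (3C system), biomarker read by ELISA 24 h after dosing; bidirectional fit against DMSO baseline. Cytotoxicity tracked by SRB total-protein staining in parallel cultures at biomarker time.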

[10] = BSK_4H_Eotaxin3: BioMAP Diversity Plus: 4H Assay for Eotaxin 3 Biomarker Activity (AID 2283000; active = hit-call score of the fitted dose curve at least 0.9, where 1 is the maximum; inactive = score below 0.9); conditions: primary human endothelial cells (HUVEC); actives raise or lower the signal
Summary of the method: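 Endothelial primary cells (human umbilical vein) exposed to compound for 24 h. ELISA detection of Eotaxin-3.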

[11] = read-out: Intercellular Adhesion Molecule 1 (ICAM1), ICAM1 (gene 3383); test: BSK_3C_ICAM1: BioMAP Diversity Plus: 3C Assay for Intercellular Adhesion Molecule 1 (ICAM1) Biomarker Activity (AID 2283003; active = hit-call score of the fitted dose curve at least 0.9, where 1 is the maximum; inactive = score below 0.9); conditions: primary human endothelial cells (HUVEC); actives raise or lower the signal
Summary of the method: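 Human vascular endothelial primary cells, 3C conditions, 24 h treatment. ICAM-1 by ELISA.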

[12] = biological target: human Retinoic Acid Receptor beta (RARb), RARB (gene 5915) (UniProt P10826); test: ATG_RARb_TRANS: Attagene TRANS-FACTORIAL HepG2 Assay for human Retinoic Acid Receptor beta (AID 2283004)
human Retinoic Acid Receptor beta (RARb), RARB (gene 5915), sequence (P10826 whole entry, looked up, the tested form may be a part): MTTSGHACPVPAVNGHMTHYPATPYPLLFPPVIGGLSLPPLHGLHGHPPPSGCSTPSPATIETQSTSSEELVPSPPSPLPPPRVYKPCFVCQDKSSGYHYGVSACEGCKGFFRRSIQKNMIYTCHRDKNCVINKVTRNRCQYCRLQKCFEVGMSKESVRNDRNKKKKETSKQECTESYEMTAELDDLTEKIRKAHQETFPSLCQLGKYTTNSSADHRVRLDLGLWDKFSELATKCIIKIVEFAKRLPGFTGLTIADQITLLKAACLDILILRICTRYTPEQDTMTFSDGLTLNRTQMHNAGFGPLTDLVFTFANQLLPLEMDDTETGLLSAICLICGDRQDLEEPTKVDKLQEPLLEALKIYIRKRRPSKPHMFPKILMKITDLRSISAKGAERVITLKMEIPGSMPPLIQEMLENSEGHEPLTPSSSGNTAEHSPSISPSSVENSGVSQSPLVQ
Summary of the method: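 HepG2, transient MRTU transfection, NR–Gal4 chimera, 24 h treatment; RT-PCR plus CE fluorescence detection of reporter mRNA; gain of signal vs DMSO.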

[13] = biological target: Retinoic acid receptor alpha (Homo sapiens) (UniProt P10276); test: ATG_RARa_TRANS: Attagene TRANS-FACTORIAL HepG2 Assay for human Retinoic Acid Receptor alpha (RARa) (AID 2283005);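 for AC50: potency for increased reporter signal meaning RARa activation over DMSO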
Retinoic acid receptor alpha (Homo sapiens), sequence (P10276 whole entry, looked up, the tested form may be a part): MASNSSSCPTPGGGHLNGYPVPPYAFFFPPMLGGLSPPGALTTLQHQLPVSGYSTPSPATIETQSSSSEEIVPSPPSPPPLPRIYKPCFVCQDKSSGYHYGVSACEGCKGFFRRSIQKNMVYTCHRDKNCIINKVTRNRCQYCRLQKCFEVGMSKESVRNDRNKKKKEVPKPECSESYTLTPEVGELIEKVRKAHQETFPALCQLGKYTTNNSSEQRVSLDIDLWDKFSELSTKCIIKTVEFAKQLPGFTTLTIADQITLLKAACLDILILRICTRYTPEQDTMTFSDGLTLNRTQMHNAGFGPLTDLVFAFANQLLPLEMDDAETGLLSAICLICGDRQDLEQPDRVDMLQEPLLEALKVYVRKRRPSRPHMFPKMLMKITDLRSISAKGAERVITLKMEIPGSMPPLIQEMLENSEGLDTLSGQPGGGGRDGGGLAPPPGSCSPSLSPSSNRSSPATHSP
Summary of the method: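 HepG2 transiently transfected with multiplex GAL4-UAS reporter units including a human RARa–GAL4 chimera; 24 h compound exposure. Reporter mRNA quantified by RT-PCR, 6-FAM labeling and capillary electrophoresis; gain of signal versus DMSO.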

[14] = BSK_3C_Proliferation: Cell Proliferation Assessment in the BioMAP Diversity Plus: 3C Assay (AID 2283006; active = hit-call score of the fitted dose curve at least 0.9, where 1 is the maximum; inactive = score below 0.9;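 for AC50: potency may reflect either rise or fall in cell number versus DMSO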); conditions: primary human endothelial cells (HUVEC)
Summary of the method: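 Proliferation of human vascular endothelial primary cells after 48 h dosing, quantified as SRB-stained protein at 560 nm relative to DMSO.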

[15] = biological target: human Retinoic Acid Receptor gamma (RARg), RARG (gene 5916) (UniProt P13631); test: ATG_RARg_TRANS: Attagene TRANS-FACTORIAL HepG2 Assay for human Retinoic Acid Receptor gamma (RARg) (AID 2283009);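 for AC50: AC50 is for reporter induction above DMSO meaning RARg activation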
Summary of the method: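 HepG2, RARg-GAL4 TRANS system, 24 h exposure; reporter mRNA by RT-PCR + CE fluorescence; increase over DMSO.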

[16] = biological target: human RAR-related Orphan Receptor gamma (RORg), RORC (gene 6097) (UniProt P51449); test: ATG_RORg_TRANS: Attagene TRANS-FACTORIAL HepG2 Assay for human RAR-related Orphan Receptor gamma (RORg) (AID 2283011)
human RAR-related Orphan Receptor gamma (RORg), RORC (gene 6097), sequence (P51449 whole entry, looked up, the tested form may be a part): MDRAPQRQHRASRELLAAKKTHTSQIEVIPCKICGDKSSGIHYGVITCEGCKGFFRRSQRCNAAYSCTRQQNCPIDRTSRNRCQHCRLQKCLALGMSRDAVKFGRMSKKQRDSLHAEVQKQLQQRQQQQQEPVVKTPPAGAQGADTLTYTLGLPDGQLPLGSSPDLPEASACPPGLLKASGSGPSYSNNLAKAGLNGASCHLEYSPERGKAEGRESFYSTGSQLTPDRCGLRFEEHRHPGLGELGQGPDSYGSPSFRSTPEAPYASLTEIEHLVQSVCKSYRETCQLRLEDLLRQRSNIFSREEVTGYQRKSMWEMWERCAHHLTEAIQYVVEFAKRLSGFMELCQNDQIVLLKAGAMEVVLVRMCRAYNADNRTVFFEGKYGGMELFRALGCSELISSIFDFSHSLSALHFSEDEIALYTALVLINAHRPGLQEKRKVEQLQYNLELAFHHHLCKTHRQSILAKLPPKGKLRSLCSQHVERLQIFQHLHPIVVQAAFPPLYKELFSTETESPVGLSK
Summary of the method: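 Activity is scored as increase in GAL4-UAS reporter mRNA over DMSO, detected by fluorescent RT-PCR and capillary electrophoresis in HepG2 cells transiently expressing a RORg-Gal4 chimera, 24 h after dosing.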

[17] = biological target: human Retinoid X Receptor beta (RXRb), RXRB (gene 6257) (UniProt P28702); test: ATG_RXRb_TRANS: Attagene TRANS-FACTORIAL HepG2 Assay for human Retinoid X Receptor beta (RXRb) (AID 2283013)
human Retinoid X Receptor beta (RXRb), RXRB (gene 6257), sequence (P28702 whole entry, looked up): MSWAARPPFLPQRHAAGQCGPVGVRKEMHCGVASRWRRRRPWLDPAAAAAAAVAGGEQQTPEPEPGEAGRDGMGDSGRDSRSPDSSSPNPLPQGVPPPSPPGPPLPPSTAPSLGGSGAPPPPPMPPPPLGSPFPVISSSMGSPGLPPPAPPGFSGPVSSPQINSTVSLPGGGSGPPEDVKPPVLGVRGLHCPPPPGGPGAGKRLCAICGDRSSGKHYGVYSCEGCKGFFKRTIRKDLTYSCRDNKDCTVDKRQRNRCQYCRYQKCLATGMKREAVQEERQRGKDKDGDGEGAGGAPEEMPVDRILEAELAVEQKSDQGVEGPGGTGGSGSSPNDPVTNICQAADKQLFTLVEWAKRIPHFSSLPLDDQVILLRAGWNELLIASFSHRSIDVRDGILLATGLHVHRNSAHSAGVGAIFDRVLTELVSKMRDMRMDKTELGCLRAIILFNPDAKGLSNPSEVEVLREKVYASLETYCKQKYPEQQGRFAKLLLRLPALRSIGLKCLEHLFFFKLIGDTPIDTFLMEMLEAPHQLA
Summary of the method: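 Multiplexed TRANS reporter assay in HepG2; 24 h dosing; reporter mRNA by RT-PCR/CE fluorescence; gain-of-signal relative to DMSO.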

[18] = biological target: human Peroxisome Proliferator-activated Receptor alpha (PPARa), PPARA (gene 5465) (UniProt Q07869); test: ATG_PPARa_TRANS: Attagene TRANS-FACTORIAL HepG2 Assay for human Peroxisome Proliferator-activated Receptor alpha (PPARa) (AID 2283001);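 for AC50: potency for gain of reporter signal over DMSO so agonist or activator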
human Peroxisome Proliferator-activated Receptor alpha (PPARa), PPARA (gene 5465), sequence (Q07869 whole entry, looked up, the tested form may be a part): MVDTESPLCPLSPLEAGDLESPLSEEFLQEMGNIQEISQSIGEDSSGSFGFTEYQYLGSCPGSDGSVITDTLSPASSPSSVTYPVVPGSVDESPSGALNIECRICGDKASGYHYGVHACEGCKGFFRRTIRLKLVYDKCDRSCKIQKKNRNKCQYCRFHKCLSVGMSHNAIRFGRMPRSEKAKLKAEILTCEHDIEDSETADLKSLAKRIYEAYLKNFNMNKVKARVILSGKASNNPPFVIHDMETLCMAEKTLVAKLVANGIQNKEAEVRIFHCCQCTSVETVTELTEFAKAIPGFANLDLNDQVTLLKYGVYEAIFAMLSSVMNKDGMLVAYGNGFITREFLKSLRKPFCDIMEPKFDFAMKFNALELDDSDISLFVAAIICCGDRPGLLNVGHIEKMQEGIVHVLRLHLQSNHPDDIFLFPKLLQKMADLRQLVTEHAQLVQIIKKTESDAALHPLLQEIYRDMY
Summary of the method: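 Measures transcriptional activity of an exogenous chimeric PPARa-Gal4 protein in transiently transfected HepG2 cells after 24 h dosing. Reporter mRNA quantified via RT-PCR and capillary electrophoresis; DMSO served as negative control.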

[19] = biological target: Nuclear receptor subfamily 1 group I member 2 (Homo sapiens) (UniProt O75469); test: ATG_PXR_TRANS: Attagene TRANS-FACTORIAL HepG2 Assay for human Pregnane X Receptor (PXR) (AID 2283008)
Nuclear receptor subfamily 1 group I member 2 (Homo sapiens), sequence (O75469 whole entry, looked up, the tested form may be a part): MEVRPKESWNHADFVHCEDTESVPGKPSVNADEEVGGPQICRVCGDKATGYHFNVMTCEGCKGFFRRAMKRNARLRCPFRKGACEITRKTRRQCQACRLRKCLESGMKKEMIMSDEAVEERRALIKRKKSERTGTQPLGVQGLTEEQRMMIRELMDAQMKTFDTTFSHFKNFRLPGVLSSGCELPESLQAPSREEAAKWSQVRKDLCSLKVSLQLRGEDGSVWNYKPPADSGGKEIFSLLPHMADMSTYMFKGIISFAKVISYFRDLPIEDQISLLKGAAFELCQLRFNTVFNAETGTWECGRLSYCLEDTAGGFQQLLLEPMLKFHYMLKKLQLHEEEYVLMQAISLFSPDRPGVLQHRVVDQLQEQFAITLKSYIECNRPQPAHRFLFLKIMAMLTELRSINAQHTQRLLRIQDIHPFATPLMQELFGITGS
Summary of the method: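 Read-out is fluorescence of labelled reporter cDNA fragments separated by capillary electrophoresis after RT-PCR and HpaI digestion. Source: HepG2 cells carrying PXR-GAL4/UAS reporter constructs, treated 24 h; activity fitted upward relative to DMSO.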

[20] = biological target: human RAR-related Orphan Receptor beta (RORb), RORB (gene 6096) (UniProt Q92753); test: ATG_RORb_TRANS: Attagene TRANS-FACTORIAL HepG2 Assay for human RAR-related Orphan Receptor beta (RORb) (AID 2283010);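 for AC50: potency for increased reporter mRNA meaning activation of RORb-Gal4 chimera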
human RAR-related Orphan Receptor beta (RORb), RORB (gene 6096), sequence (Q92753 whole entry, looked up, the tested form may be a part): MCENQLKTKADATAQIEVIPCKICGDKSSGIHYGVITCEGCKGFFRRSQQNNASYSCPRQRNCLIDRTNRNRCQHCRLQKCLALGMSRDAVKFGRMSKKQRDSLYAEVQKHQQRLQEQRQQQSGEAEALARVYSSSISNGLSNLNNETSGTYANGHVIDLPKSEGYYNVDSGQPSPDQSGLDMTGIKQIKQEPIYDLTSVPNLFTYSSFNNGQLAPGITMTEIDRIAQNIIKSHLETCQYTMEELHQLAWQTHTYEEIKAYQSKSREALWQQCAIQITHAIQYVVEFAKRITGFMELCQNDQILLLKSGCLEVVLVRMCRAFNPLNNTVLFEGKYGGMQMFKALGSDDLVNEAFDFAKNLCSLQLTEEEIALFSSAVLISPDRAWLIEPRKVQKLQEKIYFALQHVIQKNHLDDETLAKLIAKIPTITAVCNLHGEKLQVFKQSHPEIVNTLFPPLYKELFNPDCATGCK
Summary of the method: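 In this TRANS-format test, human HepG2 cells express chimeric NR-Gal4 fusion proteins driving GAL4-UAS reporters. After 24 h dosing, reporter transcripts are measured by fluorescent RT-PCR/capillary electrophoresis, with DMSO as negative control.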

Measured: AC50

C=CC(=O)N(C)C
inactive: [1] | [2] | [3] | [4] | [5] | [6]

ClCC(Cl)CCl
inactive: [1] | [7] | [8] | [9] | [10] | [3] | [11] | [12] | [13] | [14] | [15] | [16] | [5] | [17]

CCC(C)(C)c1ccc(O)c(C(C)(C)CC)c1
inactive: [1] | [12] | [13]
active: [8] 8.8 µM | [9] 11.5 µM | [10] 11.1 µM | [18] 55.2 µM | [3] 52 µM | [11] 12.4 µM | [14] 8.85 µM | [4] 33.4 µM | [19] 12.6 µM | [15] 27.4 µM | [20] 27.3 µM | [5] 33.4 µM | [17] 9.09 µM | [6] 45.8 µM

Nc1ncc([N+](=O)[O-])s1
active: [7] 12.2 µM
inactive: [1] | [8] | [9] | [10] | [18] | [3] | [11] | [14] | [4] | [20] | [16] | [17]

COc1cc(-c2ccc(N)c(OC)c2)ccc1N
inactive: [8] | [9] | [10] | [18] | [3] | [11] | [12] | [13] | [14] | [4] | [19] | [15] | [20] | [5] | [6]
active: [1] 27.5 µM and 28.5 µM | [13] 27.4 µM | [14] 28.8 µM | [15] 27.2 µM | [17] 27.6 µM

COc1cc(OC)nc(NC(=O)NS(=O)(=O)c2ncccc2C(=O)N(C)C)n1
inactive: [1] | [7] | [8] | [9] | [10] | [18] | [3] | [11] | [14] | [4] | [20] | [16] | [5] | [17]

CC(=O)OC(c1ccccc1)C(Cl)(Cl)Cl (stereo not drawn)
inactive: [1] | [8] | [9] | [10] | [18] | [3] | [11] | [14] | [4] | [5] | [6]
active: [19] 59 µM

CCOC(=O)CP(=O)(OCC)OCC
inactive: [1] | [2] | [4] | [19] | [5] | [6]

Cl/C=C\C[N+]12CN3CN(CN(C3)C1)C2
active: [2] 173 µM
inactive: [1] | [4] | [20] | [5]

CC(C)C1CCC(Cc2ccc(Cl)cc2)C1(O)Cn1cncn1 (stereo not drawn)
active: [2] 11 µM | [19] 1.79 µM
inactive: [1] | [12] | [13] | [4] | [15] | [5] | [17] | [6]

CCCCCCCCCl
inactive: [1] | [2] | [3] | [13] | [4] | [19] | [15] | [20] | [5] | [17]

ClC(Cl)=C(Cl)C(Cl)=C(Cl)Cl
active: [1] 149 µM | [7] 14.6 µM | [8] 32.4 µM | [9] 29.2 µM | [10] 36.9 µM | [11] 34 µM | [14] 14.3 µM
inactive: [3] | [4] | [19] | [15] | [16] | [5] | [17] | [6]

CC(=O)[O][Hg][c]1ccccc1
inactive: [18] | [3] | [13] | [4] | [19] | [6]
active: [1] 2.5 µM | [8] 1.17 µM | [9] 2.36 µM | [10] 1.78 µM | [11] 2.69 µM | [14] 1.18 µM | [17] 14.8 µM

ClCc1cccnc1
active: [1] 50.9 µM | [4] 51.8 µM
inactive: [2] | [3] | [20] | [5] | [17] | [6]

CCN(CC)C(=O)Cl
inactive: [1] | [2] | [3] | [4] | [19] | [20] | [17]

COC(=O)Cc1ccccc1
inactive: [1] | [7] | [8] | [9] | [10] | [18] | [3] | [11] | [14] | [4] | [19] | [20] | [5]

N#Cc1ccccn1
inactive: [1] | [2] | [20]

CC(C)(OO)c1ccccc1
inactive: [1] | [7] | [8] | [9] | [10] | [18] | [3] | [11] | [14] | [4] | [20] | [17]

CC(Br)C(=O)O (stereo not drawn)
inactive: [1] | [2] | [3] | [12] | [19] | [15] | [5]

NNC(=S)NN
inactive: [1] | [2] | [4] | [5] | [17] | [6]

CC(C)(c1ccc(OCC2CO2)cc1)c1ccc(OCC2CO2)cc1 (stereo not drawn)
active: [1] 24.9 µM | [2] 56.2 µM
inactive: [4] | [19] | [16] | [5] | [17]
